Measurements: PubChem BioAssay (Tox21)
Results filed as inconclusive are left out. Activity calls are given as the source filed them. Unless noted, calls follow the shape of the dose curve; as a rule, active = well fitted curve in the direction sought with a large enough effect in the repeat runs; inconclusive = weak or mixed curves; inactive = no such curve, though single readings can be large; an effect the other way counts as inactive or inconclusive.

Experiments:
[1] = qHTS assay to identify small molecule antagonists of the estrogen receptor alpha (ER-alpha) signaling pathway using the BG1 cell line in the presence of 0.1 nM 17-beta-estradiol - cell viability counter screen (AID 1259241); also: nearly all actives have a fitted effect of over 40% in size
Summary of the method: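 CellTiter-Fluor read (30 min, 37C) on ER-alpha/ERE-luc VM7Luc4E2 cells; 22 hr compound treatment; agonist 0.1 nM E2 final; same-well multiplex.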

[2] = qHTS assay to identify small molecule antagonists of the androgen receptor (AR) signaling pathway using the MDA cell line in the presence of 0.5 nM R1881 - cell viability counter screen (AID 1259242); also: nearly all actives have a fitted effect of over 45% in size
Summary of the method: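 Counter screen for cytotoxicity run in the same wells as the AR antagonist reporter screen: MDA-kb2 cells were treated 16 hr with test compounds and 0.5 nM R1881, then live-cell protease activity was measured by fluorescence.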

[3] = biological target: Estrogen receptor (Homo sapiens) (UniProt P03372); assay: qHTS assay to identify small molecule antagonists of the estrogen receptor alpha (ER-alpha) signaling pathway using the BG1 cell line in the presence of 0.1 nM 17-beta-estradiol (AID 1259244); also: nearly all actives have a fitted effect of over 50% in size
Summary of the method: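 Cells: VM7Luc4E2, endogenous ER-alpha, 4x ERE-luc stable. Pre-culture 5 d, phenol red-free, charcoal-stripped FBS. Plated 24 h, compound + E2 0.1 nM final, 22 h 37C/5% CO2. Readout ONE-Glo luminescence.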

[4] = qHTS assay to identify small molecule HDAC inhibitors (AID 1259364); also: top concentration of the series differs between compounds; nearly all actives have a fitted effect of over 45% in size
Summary of the method: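 Luminescence from a cell-permeant luminogenic class I/II HDAC substrate reports endogenous deacetylase activity in intact HCT-116 cells treated with compounds for 2 h.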

[5] = qHTS assay to identify small molecule HDAC inhibitors - cell viability counter screen (AID 1259365); also: series mostly up to about 92 µM; nearly all actives have a fitted effect of over 50% in size
Summary of the method: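 To flag cytotoxic hits, 1,500 wild-type HCT-116 cells per well, plated the day before, receive test compounds for 2hr at 37 C before CellTiter-Glo reagent and a luminescence read.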

[6] = qHTS assay to identify small molecule agonists of the sonic hedgehog signaling (Shh) pathway - cell viability counter screen (AID 1259366); also: nearly all actives have a fitted effect of over 50% in size
Summary of the method: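 Fluorescence from CellTiter-Fluor reports live cells in this counter screen. NIH/3T3-derived Gli1-Luc reporter cells receive test compounds for 24hr at 37C; reagent goes in at 23hr.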

[7] = qHTS assay to identify small molecule antagonists of the sonic hedgehog signaling (Shh) pathway - cell viability counter screen (AID 1259367); also: nearly all actives have a fitted effect of over 55% in size
Summary of the method: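 Using CellTiter-Fluor, viability of Gli1-Luc reporter 3T3 cells is read by fluorescence in the wells used for the Shh luciferase assay. Treatment lasts 23 hr with conditioned medium, then reagent 1 hr at 37C.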

[8] = qHTS assay to identify small molecule agonists of the sonic hedgehog signaling (Shh) pathway (AID 1259368; calls by dose curve;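 also: NIH/3T3-derived 3T3Gli1-Luc cells carrying a stable Gli1-driven firefly luciferase reporter; series mostly up to about 92 µM; nearly all actives have a fitted effect of over 15% in size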)
Summary of the method: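 3T3Gli1-Luc (NIH/3T3 clone, stable Gli1-Luc); 4 hr pre-incubation, then cpd in DMSO 24 hr, 37 C/5% CO2; luciferase reagent 30 min RT; luminescence.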

[9] = qHTS assay to identify small molecule antagonists of the sonic hedgehog signaling (Shh) pathway (AID 1259369; calls by dose curve; also: nearly all actives have a fitted effect of over 45% in size)
Summary of the method: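 3T3Gli1-Luc, conditioned-medium-stimulated, 24hr cpd, 37C/5% CO2; Gli1-driven firefly Luc luminescence after 30min RT with luciferase reagent. Cells plated 4hr before cpd.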

[10] = biological target: Estrogen receptor beta (Homo sapiens) (UniProt Q92731); assay: qHTS assay to identify small molecule antagonists of the estrogen receptor beta (ER-beta) signaling pathway (AID 1259378; active = well fitted inhibition curve with a large enough effect in the signal ratio in the repeat runs, not every such curve was filed as active; the % refers to the signal ratio)
Summary of the method: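 Antagonist mode: compounds added to beta-lactamase reporter HEK293T ER-beta-UAS cells stimulated with E2 (1nM final), 16 hr at 37C. LiveBLAzer B/G FRET substrate, 2 hours room temperature, fluorescence read-out.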

[11] = qHTS assay to identify small molecule agonists of the androgen receptor (AR) signaling pathway in the presence of an antagonist - cell viability counter screen (AID 1259379);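 also: MDA-kb2 human breast cancer cells carrying an MMTV luciferase reporter; series mostly up to about 92 µM; nearly all actives have a fitted effect of over 25% in size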
Summary of the method: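 Cells: MDA-kb2 (MMTV-luc, AR and GR elements), 3,000/well, 5 hr settle. Added: nilutamide 3.0uM final, then compounds (15 conc.). Incubation: 16 hr, 37C, no CO2. Read-out: CellTiter-Fluor, 1 hr, fluorescence.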

[12] = qHTS assay to identify small molecule agonists of the estrogen receptor beta (ER-beta) signaling pathway - cell viability counter screen (AID 1259380); also: nearly all actives have a fitted effect of over 30% in size
Summary of the method: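 HEK293T ER-beta-UAS-bla; 2% CS-FBS; 6 hr pre-plate, 16 hr cpd at 37C/5% CO2; LiveBLAzer read first, then CellTiter-Glo 30 min RT, luminescence.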

[13] = qHTS assay to identify small molecule antagonists of the estrogen receptor beta (ER-beta) signaling pathway - cell viability counter screen (AID 1259382);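 also: HEK293T cells carrying ER-beta-UAS-bla reporter stimulated with estradiol; series mostly up to about 92 µM; nearly all actives have a fitted effect of over 55% in size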
Summary of the method: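 Cells: ER-beta-UAS-bla HEK293T, 2,000/well, 2% CS-FBS, 6 hr settle. Cpd + E2 (1nM final), 16 hr, 37C/5% CO2. Bla FRET substrate 2 hr RT, then CellTiter-Glo 30 min RT, luminescence.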

[14] = biological target: Estrogen receptor (Homo sapiens) (UniProt P03372); assay: qHTS assay to identify small molecule agonists of the estrogen receptor alpha (ER-alpha) signaling pathway in the presence of an antagonist (AID 1259383; calls by dose curve; also: top concentration of the series differs between compounds; nearly all actives have a fitted effect of over 15% in size)
Summary of the method: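 VM7Luc4E2, endog. ER-alpha + 4×ERE-luc; charcoal-stripped FBS, phenol red-free, 5 d; 24hr plating; +10.0nM ICI-182,780 (final); cpds 15 conc, 22hr, 37C/5% CO2; ONE-Glo luminescence.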

[15] = qHTS assay to identify small molecule agonists or antagonists of the thyroid stimulating hormone receptor (TSHR) signaling pathway - wild type cell line counter screen (AID 1259384; calls by dose curve)
Summary of the method: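 Counter screen in untransfected Hek293: compounds (15-point titration, triplicate) plus phosphodiesterase inhibitor Ro20-1724 added after 18 h plating; 30 min RT. Intracellular cAMP via competitive d2/cryptate immunoassay, 1 h incubation.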

[16] = biological target: Thyrotropin receptor (Homo sapiens) (UniProt P16473); assay: qHTS assay to identify small molecule antagonists of the thyroid stimulating hormone receptor (TSHR) signaling pathway (AID 1259385; calls by dose curve; also: nearly all actives have a fitted effect of over 20% in size)
Summary of the method: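 Antagonist mode: compound-treated TSHR-expressing HEK293 cells were stimulated with 1.5 ng/mL TSH (final) in presence of Ro20-1724 for 30 min at RT. HTRF cAMP detection after 1 h; each compound tested at 15 concentrations, triplicate.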

[17] = biological target: Estrogen receptor beta (Homo sapiens) (UniProt Q92731); assay: qHTS assay to identify small molecule agonists of the estrogen receptor beta (ER-beta) signaling pathway (AID 1259377; active = well fitted activation curve with a large enough effect in the signal ratio in the repeat runs, not every such curve was filed as active; the % refers to the signal ratio)
Summary of the method: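 Screening used GripTite ER-beta-UAS-bla cells held in 2% charcoal-stripped FBS medium. After overnight (16 hr) compound incubation at 37C, beta-lactamase activity was detected with a FRET substrate by fluorescence.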

[18] = qHTS assay to identify small molecule phospholipidosis (PLD) inducers (AID 1259344; active = well fitted curve in the direction sought with a large enough effect; an effect the other way counts as inactive or inconclusive)
Summary of the method: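 Fluorescent phospholipid staining (LipidTOX Red) measured by automated microscopy in fixed HepG2 cells after 24 h treatment; nuclei counterstained with Hoechst 33342; amiodarone as reference inducer.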
% is scaled to controls: 0 for no effect and ±100 for the full control effect.

Chain of Thyrotropin receptor (Homo sapiens) (P16473 whole entry, looked up): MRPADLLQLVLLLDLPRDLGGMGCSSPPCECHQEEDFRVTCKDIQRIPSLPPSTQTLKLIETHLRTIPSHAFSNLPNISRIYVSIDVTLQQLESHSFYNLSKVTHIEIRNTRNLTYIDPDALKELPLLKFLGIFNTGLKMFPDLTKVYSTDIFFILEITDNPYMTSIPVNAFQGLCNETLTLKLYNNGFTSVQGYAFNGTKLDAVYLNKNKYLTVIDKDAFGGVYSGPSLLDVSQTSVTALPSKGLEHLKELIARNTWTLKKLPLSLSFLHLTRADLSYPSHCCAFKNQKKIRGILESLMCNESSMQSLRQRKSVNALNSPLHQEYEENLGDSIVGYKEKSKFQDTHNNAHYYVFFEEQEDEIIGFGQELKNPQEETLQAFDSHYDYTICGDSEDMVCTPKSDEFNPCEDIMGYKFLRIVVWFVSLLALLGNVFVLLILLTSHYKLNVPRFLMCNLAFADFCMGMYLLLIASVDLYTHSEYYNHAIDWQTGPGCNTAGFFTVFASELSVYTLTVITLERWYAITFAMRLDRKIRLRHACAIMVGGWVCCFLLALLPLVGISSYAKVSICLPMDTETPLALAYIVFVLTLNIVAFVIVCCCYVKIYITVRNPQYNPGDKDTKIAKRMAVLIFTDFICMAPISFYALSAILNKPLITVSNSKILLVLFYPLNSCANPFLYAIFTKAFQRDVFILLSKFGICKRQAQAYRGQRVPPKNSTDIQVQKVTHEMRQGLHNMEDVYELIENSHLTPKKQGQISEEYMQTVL
Chain of Estrogen receptor (Homo sapiens) (P03372 whole entry, looked up): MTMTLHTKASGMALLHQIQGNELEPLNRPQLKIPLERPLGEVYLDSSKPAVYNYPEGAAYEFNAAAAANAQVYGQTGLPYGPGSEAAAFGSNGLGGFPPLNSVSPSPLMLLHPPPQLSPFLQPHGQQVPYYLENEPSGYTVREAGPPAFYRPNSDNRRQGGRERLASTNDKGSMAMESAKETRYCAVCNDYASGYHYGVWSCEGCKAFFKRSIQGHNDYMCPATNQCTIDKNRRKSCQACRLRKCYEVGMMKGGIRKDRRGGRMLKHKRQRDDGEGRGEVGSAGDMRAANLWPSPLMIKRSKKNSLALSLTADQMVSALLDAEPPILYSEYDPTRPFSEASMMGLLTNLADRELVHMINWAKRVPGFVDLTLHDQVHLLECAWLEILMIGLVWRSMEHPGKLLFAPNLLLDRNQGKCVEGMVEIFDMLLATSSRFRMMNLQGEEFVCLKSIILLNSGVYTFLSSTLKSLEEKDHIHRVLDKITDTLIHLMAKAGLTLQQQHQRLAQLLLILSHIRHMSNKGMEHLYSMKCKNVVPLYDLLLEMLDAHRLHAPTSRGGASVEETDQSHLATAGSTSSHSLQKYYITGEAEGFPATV
Chain of Estrogen receptor beta (Homo sapiens) (Q92731 whole entry, looked up): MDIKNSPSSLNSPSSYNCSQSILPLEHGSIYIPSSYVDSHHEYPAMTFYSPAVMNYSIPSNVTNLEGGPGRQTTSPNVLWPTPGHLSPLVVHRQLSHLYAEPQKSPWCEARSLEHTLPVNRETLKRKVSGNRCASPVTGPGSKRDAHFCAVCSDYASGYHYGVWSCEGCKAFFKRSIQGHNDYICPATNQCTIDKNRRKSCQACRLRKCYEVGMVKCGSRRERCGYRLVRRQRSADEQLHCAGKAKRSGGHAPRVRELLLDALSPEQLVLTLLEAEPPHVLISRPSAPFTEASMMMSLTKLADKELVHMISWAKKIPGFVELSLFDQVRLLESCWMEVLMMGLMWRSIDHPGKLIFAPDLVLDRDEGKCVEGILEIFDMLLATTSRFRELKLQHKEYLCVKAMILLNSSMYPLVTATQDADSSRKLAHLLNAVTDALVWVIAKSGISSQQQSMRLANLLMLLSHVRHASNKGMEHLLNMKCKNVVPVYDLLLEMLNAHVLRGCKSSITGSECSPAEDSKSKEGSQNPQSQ

OC1CCC(C2CCCCC2)CC1 (stereo unspecified)
inactive: Potency [1] | Potency [2] | Potency [3] | Potency [4] | Potency [5] | Potency [6] | Potency [7] | Potency [8] | Potency [9] | Potency [10] | Potency [11] | Potency [12] | Potency [13] | Potency [14] | outcome [15] | Potency [16]

COC(=O)c1ccccc1OC
inactive: Potency [1] | Potency [2] | Potency [3] | Potency [4] | Potency [5] | Potency [6] | Potency [7] | Potency [8] | Potency [9] | Potency [17] | Potency [10] | Potency [11] | Potency [12] | Potency [13] | Potency [14] | outcome [15] | Potency [16]

CCCCCCCCCCC[C@@H](C[C@@H]1OC(=O)[C@H]1CCCCCC)OC(=O)[C@H](CC(C)C)NC=O
inactive: Potency [1] | Potency [2] | Potency [3] | Potency [18] | Potency [4] | Potency [5] | Potency [6] | Potency [7] | Potency [8] | Potency [9] | Potency [13] | Potency [14] | outcome [15] | Potency [16]

O[C@@H]([C@H](O)[C@H](O)CBr)[C@H](O)CBr
inactive: Potency [1] | Potency [2] | Potency [3] | Potency [18] | Potency [5] | Potency [6] | Potency [8] | Potency [9] | Potency [10] | Potency [11] | Potency [12] | Potency [13] | Potency [14] | outcome [15]

COC(C)=O
inactive: Potency [1] | Potency [2] | Potency [3] | Potency [18] | Potency [4] | Potency [5] | Potency [6] | Potency [8] | Potency [9] | Potency [17] | Potency [10] | Potency [13] | Potency [14]

CCCCCCCCCCCC(=O)OCC(C)OC(=O)CCCCC(=O)O (stereo unspecified)
inactive: Potency [1] | Potency [2] | Potency [3] | Potency [4] | Potency [5] | Potency [6] | Potency [7] | Potency [8] | Potency [9] | Potency [17] | Potency [10] | Potency [11] | Potency [12] | Potency [13] | Potency [14] | outcome [15] | Potency [16]

OC/C=C/CO
inactive: Potency [1] | Potency [2] | Potency [3] | Potency [4] | Potency [5] | Potency [6] | Potency [7] | Potency [8] | Potency [9] | Potency [10] | Potency [11] | Potency [12] | Potency [13] | Potency [14] | outcome [15] | Potency [16]

C[C@H]1NCc2cc(-c3ccc4c(=O)c(C(=O)O)cn(C5CC5)c4c3OC(F)F)ccc21
inactive: activity change, negative = cytotoxicity [1] -0.503% [at 19 µM] | viability change, negative = cytotoxic [2] -0.218% [at 19 µM] | activity change, negative = inhibition [3] -8.57% [at 19 µM] | Potency [18] | activity change, negative = inhibition [4] -0.849% [at 19 µM] | activity change, negative = cytotoxicity [5] 0.0413% [at 19 µM] | viability change, negative = cytotoxic [6] 2.18% [at 19 µM] | activity change [8] -0.818% [at 18.9 µM, active compounds read high] | activity change, negative = inhibition [9] 4.27% [at 19 µM] | activity change, negative = cytotoxicity [12] -4.82% [at 19 µM] | activity change, negative = cytotoxicity [13] 2.92% [at 19 µM] | activation [14] -0.399% [at 19 µM] | cAMP activity change [15] -2.09% [at 18.9 µM] | activity change, negative = inhibition [16] 6.84% [at 19 µM]
